Results: PubChem BioAssay (Tox21)
“And” between values parts separate entries of the source, which are not always exact repeats. Equal entries are not always repeated. Records with an inconclusive call do not appear. Where a call stands in place of a potency, no number is given. A structure can be active in one record and inactive in another. The source made the active and inactive calls. Unless noted, calls follow the shape of the dose curve; as a rule, active = well fitted curve in the direction sought with a large enough effect in the repeat runs; inconclusive = weak or mixed curves; inactive = no such curve, though single readings can be large; an effect the other way counts as inactive or inconclusive.

Tests used:
[1] = qHTS assay for small molecules that induce genotoxicity in human embryonic kidney cells expressing luciferase-tagged ATAD5 (AID 651632); also: nearly all actives have a fitted effect of over 15% in size
Procedure, shortened: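 ATAD5-luc HEK293T, 2,000 cells/well; cpd or DMSO pin-transferred; 16 hr, 37C/5% CO2; Amplite 30 min RT; luminescence.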

[2] = qHTS assay for small molecules that induce genotoxicity in human embryonic kidney cells expressing luciferase-tagged ATAD5 - cell viability (AID 651634; calls by dose curve; also: nearly all actives have a fitted effect of over 25% in size)
Procedure, shortened: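 Fluorescence from CellTiter-Fluor, reporting protease activity within live cells, served as the viability read-out. HEK293T cells carrying luciferase-tagged ATAD5 had been treated with compound for 15.5 hr at 37C.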

[3] = qHTS assay for small molecule disruptors of the mitochondrial membrane potential - cell viability (AID 720634; calls by dose curve; also: nearly all actives have a fitted effect of over 20% in size; also: potency is read from the fitted curve at half-maximal effect)
Procedure, shortened: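 Cells: HepG2, 2,000/well, attached overnight. Compound 1 hr, 37 C/5% CO2. +m-MPI dye, +CellTiter-Glo 30 min RT. Readout: luminescence (ATP).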

[4] = qHTS assay for small molecule disruptors of the mitochondrial membrane potential (AID 720635); also: potency is read from the fitted curve at half-maximal effect
Procedure, shortened: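 HepG2 cells exposed to compound 1 hr at 37C, then Mito-MPS dye 30 min. Ratio read of aggregate (540/590 nm) versus monomer (490/535 nm) fluorescence.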

[5] = qHTS assay to test for compound auto fluorescence at 590 nm (red) in HepG2 cells (AID 720674)
Procedure, shortened: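 Seeding: 2,000 HepG2 cells/well, MEM/10% FBS, overnight 37 C. Dosing: compound vs DMSO. Incubation: 1 hr, 37 C, 5% CO2. Read: fluorescence 540 ex/590 em, Rose Bengal sodium as red reference.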

[6] = qHTS assay to test for compound auto fluorescence at 535 nm (green) in HepG2 cells (AID 720675)
[7] = qHTS assay to test for compound auto fluorescence at 460 nm (blue) in HEK293 cells (AID 720678)
Procedure, shortened: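 Auto fluorescence in the blue band was quantified as triamterene equivalency. HEK293 cells were seeded at 2,000/well, dosed after a 4-5 hr attachment, and kept overnight at 37C before the 405/460 nm reading.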

[8] = qHTS assay to test for compound auto fluorescence at 590 nm (red) in HEK293 cells (AID 720679)
Procedure, shortened: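 Autofluorescence equivalency to Rose Bengal sodium, 540/590nm, in HEK293 cells exposed overnight to 23 nL compound per well.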

[9] = qHTS assay to test for compound auto fluorescence at 535 nm (green) in HEK293 cells (AID 720680)
[10] = qHTS assay to test for compound auto fluorescence at 460 nm (blue) in HEK293 cell free culture (AID 720681)
Procedure, shortened: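 Compounds were added to cell-free DMEM with 10% FBS and fluorescence read directly. The blue channel used 405 nm excitation and 460 nm emission, with triamterene as the reference fluorophore.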

[11] = qHTS assay to test for compound auto fluorescence at 535 nm (green) in HEK293 cell free culture (AID 720682)
Procedure, shortened: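 Cell-free medium (DMEM, 10% FBS) receives compound or DMSO by pintool. Plate read directly at Ex 485/Em 535 nm. Signal converted to fluorescein equivalency.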

[12] = qHTS assay to test for compound auto fluorescence at 590 nm (red) in HEK293 cell free culture (AID 720683)
Procedure, shortened: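 Cell-free wells of DMEM with 10% FBS received compound, and intrinsic fluorescence was read at excitation/emission 540/590 nm. Values expressed as equivalence to Rose Bengal sodium.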

[13] = qHTS assay to test for compound auto fluorescence at 590 nm (red) in HepG2 cell free culture (AID 720684)
Procedure, shortened: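 Compound was pinned into wells holding MEM with 10% FBS and no cells, and red fluorescence was read at Ex/Em 540/590 nm. Signal is expressed as auto fluorescence equivalency relative to Rose Bengal sodium.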

[14] = qHTS assay to test for compound auto fluorescence at 460 nm (blue) in HepG2 cell free culture (AID 720685)
Procedure, shortened: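 Compound (23 nL) or DMSO pinned into cell-free MEM with 10% FBS; blue fluorescence read at 405/460 nm excitation/emission, expressed as auto-fluorescence equivalency to triamterene.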

[15] = qHTS assay to test for compound auto fluorescence at 535 nm (green) in HepG2 cell free culture (AID 720686)
[16] = qHTS assay for small molecule agonists of the p53 signaling pathway - cell viability (AID 651633; calls by dose curve; also: nearly all actives have a fitted effect of over 30% in size; also: potency is read from the fitted curve at half-maximal effect)
Procedure, shortened: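 p53RE-bla cells were treated with compound for 16 hours at 37 C. Cytotoxicity was then measured as CellTiter-Glo luminescence after 30 min at room temperature.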

[17] = qHTS assay to test for compound auto fluorescence at 460 nm (blue) in HepG2 cells (AID 720687)
Procedure, shortened: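 HepG2 cells in MEM with 10% FBS, attached overnight at 37 C, were exposed to compound or DMSO for 1 hr at 37 C, 5% CO2. Blue fluorescence was read at 405/460 nm, with triamterene as reference fluorophore.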

[18] = target: Glucocorticoid receptor (Homo sapiens) (UniProt P04150); experiment: qHTS assay to identify small molecule agonists of the glucocorticoid receptor (GR) signaling pathway (AID 720691; active = well fitted activation curve with a large enough effect in the signal ratio in the repeat runs, not every such curve was filed as active; the % refers to the signal ratio); conditions: GR-bla HeLa, beta-lactamase reporter ratio, 18 h; activation: at 62.4 µM (top of the series)
Sequence of Glucocorticoid receptor (Homo sapiens) (P04150 whole entry, looked up): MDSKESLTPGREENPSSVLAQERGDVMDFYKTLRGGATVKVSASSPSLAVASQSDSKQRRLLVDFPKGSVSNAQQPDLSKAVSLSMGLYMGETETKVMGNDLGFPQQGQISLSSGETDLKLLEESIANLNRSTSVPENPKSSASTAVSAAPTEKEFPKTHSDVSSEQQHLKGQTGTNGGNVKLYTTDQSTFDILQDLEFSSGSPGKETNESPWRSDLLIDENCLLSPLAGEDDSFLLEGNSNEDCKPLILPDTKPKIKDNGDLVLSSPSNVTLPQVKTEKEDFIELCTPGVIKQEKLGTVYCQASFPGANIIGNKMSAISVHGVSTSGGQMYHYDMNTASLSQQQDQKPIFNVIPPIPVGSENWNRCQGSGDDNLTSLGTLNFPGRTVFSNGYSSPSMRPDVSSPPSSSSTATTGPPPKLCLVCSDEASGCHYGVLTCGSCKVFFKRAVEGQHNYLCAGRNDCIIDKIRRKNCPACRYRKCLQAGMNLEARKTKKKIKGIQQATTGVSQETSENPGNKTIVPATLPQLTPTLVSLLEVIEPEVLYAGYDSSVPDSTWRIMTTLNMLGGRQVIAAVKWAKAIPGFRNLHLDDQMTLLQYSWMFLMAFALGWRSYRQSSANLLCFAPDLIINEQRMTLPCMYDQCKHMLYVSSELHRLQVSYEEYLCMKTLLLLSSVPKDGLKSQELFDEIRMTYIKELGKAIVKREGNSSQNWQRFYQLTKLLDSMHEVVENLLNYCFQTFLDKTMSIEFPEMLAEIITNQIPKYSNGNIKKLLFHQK
Procedure, shortened: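 Fluorescence intensity from LiveBLAzer B/G FRET substrate (2 h, room temperature) reports beta-lactamase expression driven by the glucocorticoid response element in GR-bla HeLa cells after 18 h compound exposure at 37 C.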

[19] = target: Glucocorticoid receptor (Homo sapiens) (UniProt P04150); experiment: qHTS assay to identify small molecule antagonists of the glucocorticoid receptor (GR) signaling pathway (AID 720692; active = well fitted inhibition curve with a large enough effect in the signal ratio in the repeat runs, not every such curve was filed as active; the % refers to the signal ratio; also: potency is read from the fitted curve at half-maximal effect)
Procedure, shortened: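 HeLa GR-bla cells; cmpd + dex 5 nM final, 18 h 37 C; LiveBLAzer B/G FRET substrate 2 h RT; fluorescence intensity read. Antagonist mode, qHTS.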

SMILES | Potency [1] | Potency [2] | Potency [3] | Potency [4] | Potency [5] | Potency [6] | Potency [7] | Potency [8] | outcome [9] | Potency [10] | outcome [11] | Potency [12] | Potency [13] | Potency [14] | Potency [15] | Potency [16] | Potency [17] | Potency [18] | Potency [19]
CCCCCCCCCCCCCCCC(=O)OC[C@H](O)[C@H]1OC(=O)C(O)=C1O | inactive | inactive | inactive | inactive | inactive | inactive | inactive | inactive | inactive | inactive | inactive | inactive | inactive | inactive | inactive |  |  |  | 
Oc1ccc2cc(SSc3ccc4cc(O)ccc4c3)ccc2c1 | inactive |  | inactive | 38.6 µM (active) and 24.3 µM (active) | inactive | inactive | inactive |  | inactive | inactive | inactive | inactive | inactive | inactive | inactive | inactive | inactive |  | 
Cc1c(C)c2c(c(C)c1OC(=O)CCC(=O)O)CC[C@@](C)(CCC[C@H](C)CCC[C@H](C)CCCC(C)C)O2 | inactive |  | inactive |  | inactive | inactive | inactive |  | inactive | inactive | inactive | inactive | inactive | inactive | inactive | inactive | inactive |  | 
Fc1ccc(C(c2ccc(F)cc2)N2CCN(C/C=C/c3ccccc3)CC2)cc1 | inactive |  | inactive |  | inactive | inactive | inactive | inactive | inactive | inactive | inactive | inactive | inactive | inactive | inactive | 3.76 µM (active) | inactive | inactive | 
Cc1ccc(O)c(C(C)(C)C)c1 | inactive |  | 27.3 µM (active) and 54.5 µM (active) | 5.44 µM (active) and 27.3 µM (active) | inactive | inactive | inactive |  | inactive | inactive | inactive | inactive | inactive |  |  | 54.4 µM (active) and inactive | inactive |  | inactive
CN(C)c1ccc(SC#N)cc1 | inactive |  | inactive |  | inactive | inactive | inactive |  | inactive | inactive | inactive | inactive | inactive | inactive | inactive | inactive | inactive | inactive | 
CCC(N)(CO)CO | inactive |  | inactive | inactive | inactive | inactive | inactive |  | inactive | inactive | inactive | inactive | inactive | inactive | inactive | inactive | inactive | inactive | inactive
O=C1CCCCCN1SSN1CCCCCC1=O | inactive |  | inactive |  | inactive | inactive | inactive | inactive | inactive | inactive | inactive | inactive | inactive | inactive | inactive | inactive | inactive |  | 
CSc1ccc(/C=C2/C(C)=C(CC(=O)O)c3cc(F)ccc32)cc1 | inactive |  | inactive |  | inactive | inactive | inactive | inactive | inactive | inactive | inactive | inactive | inactive |  | inactive | 26.6 µM (active) | inactive |  | 
Oc1ccc(C2(c3ccc(O)cc3)CC3CC2C2CCCC32)cc1 (stereo not drawn) | inactive |  | inactive | 33 µM (active) | inactive | inactive | inactive |  | inactive | inactive | inactive | inactive | inactive | inactive |  | 58.7 µM (active) | inactive |  | 18.7 µM (active)
CCOC(=O)O[C@H](C)OC(=O)c1ccc2c(c1)cc(C(=O)NC1CCN(C(C)C)CC1)n2Cc1cc(-c2ccc(Cl)s2)on1 | inactive |  |  | 64.1 µM (active) | inactive | inactive | inactive | inactive | inactive | inactive | inactive | inactive | inactive | inactive |  | 25.5 µM (active) | inactive |  | 
Clc1ccccc1C(c1ccccc1)(c1ccccc1)n1ccnc1 | inactive |  | inactive and 54.5 µM (active) | 10.1 µM (active) and 9.69 µM (active) | inactive | inactive | inactive | inactive | inactive | inactive | inactive | inactive | inactive | inactive | inactive | 19.3 µM (active) | inactive |  | 7.23 µM (active)
OCCN1CCN(CC/C=C2/c3ccccc3Sc3ccc(C(F)(F)F)cc32)CC1 | inactive |  |  |  | inactive | inactive | inactive | inactive | inactive | inactive | inactive | inactive | inactive | inactive | inactive | 29.8 µM (active) | inactive |  | 
CCCCN(CCCC)c1ccc(C(=O)c2ccccc2C(=O)O)c(O)c1 | inactive |  | inactive |  | inactive | inactive | inactive | inactive | inactive | inactive | inactive | inactive | inactive | inactive |  | 17.4 µM (active) | inactive |  | 
CCCCCCCC/C=C/CCCCCCCC1=NCCN1CCO | inactive |  | 54.5 µM (active) | 54.5 µM (active) | inactive | inactive | inactive | inactive | inactive | inactive | inactive | inactive | inactive |  |  | 43.3 µM (active) | inactive |  | 
